From PubChem BioAssay
C diff growth – inhibitors of Clostridium difficile growth | Clostridium difficile clinical isolate growth, OD600, 24 h; stronger effect = lower value | growth activity, negative = inhibition, % at 16 µg/mL (by protocol) | 0.25% of 86,000 active;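 active = mean growth activity at or below -80% and every replicate also at or below -80%; inconclusive = mean at or below -80% but some replicate above -80%; inactive = mean growth activity above -80%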
Pf Dd2 growth – P. falciparum Dd2 growth inhibition; SYBR Green, 72 h; stronger effect = lower value; 2.3% of 94,000 active; activity change, % at 10 µM; in the data active = activity change below about -80%; inconclusive = no clear call, values can overlap the other calls
T cruzi growth-1 – inhibitors of T. cruzi proliferation. 5.9% of 77,000 active. inhibition, % at 8.34 µM. T. cruzi beta-gal in NIH3T3, GalScreen luminescence, 90 h. AID 624255;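 active = mean inhibition above about 93%, with at least 55% of replicates each passing it, limit read from the data, passing the limit was not always enough; inconclusive = only one of those two conditions holds; inactive = neither condition holds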
T cruzi growth-2 – Trypanosoma cruzi proliferation inhibition; shares compounds with T cruzi growth-1; T. cruzi beta-gal in NIH3T3, GalScreen luminescence, 90 h; inhibition, % at 8.35 µM; 72% of 5,600 active; AID 651739;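 active = mean replicate inhibition above about 95% and at least 55% of replicates individually reaching it, limit read from the data; inconclusive = only one of the two criteria is met; inactive = neither criterion is met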
T cruzi growth-3 – Trypanosoma cruzi proliferation inhibition; shares compounds with T cruzi growth-1; T. cruzi beta-gal in NIH3T3, GalScreen luminescence, 90 h; inhibition, % at 2.09 µM; 21% of 5,600 active; AID 651740;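 active = mean inhibition above about 95%, with at least 55% of replicates also reaching it, limit read from the data; inconclusive = meets just one of the two conditions; inactive = meets neither condition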
3T3 cytotox – kills mouse NIH/3T3 fibroblasts; shares compounds with T cruzi growth-1; NIH/3T3 viability, CellTiter-Glo ATP luminescence, 90 h; cytotoxicity (signal decrease), % at 8.35 µM; 14% of 5,600 active; AID 651742;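 active = mean signal decrease across replicates above about 35% based on untreated-well scatter, with enough replicates individually passing, limit read from the data; inconclusive = no rule stated though some were filed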
3T3 cytotox 2 – cytotoxicity in mouse NIH/3T3 fibroblasts. 56% of 5,600 active. inhibition, % at 24.9 µM. NIH/3T3 viability, CellTiter-Glo ATP luminescence, 90 h. shares compounds with T cruzi growth-1. AID 651744;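 active = mean loss of cell viability signal at or above a set limit, and enough replicates individually reaching it; inconclusive = meets only the mean limit or only the replicate share; inactive = meets neither condition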
Of the large screens only hits and unclear results are named; the others gave an inactive call (follow-up assays come after a bar, where shown). A selection: hits, their analogues and other compounds. The true share with any hit is near 6.7%.

Cc1ccc(S(=O)(=O)Nc2ccc3c(c2)C(=O)N([C@H](C)CO)C[C@@H](C)[C@H](CN(C)Cc2ccc4c(c2)OCO4)OCCCC[C@@H](C)O3)cc1	T cruzi growth-1 102 | T cruzi growth-2 108 | T cruzi growth-3 inactive | 3T3 cytotox inactive | 3T3 cytotox 2 82
O=C(CCN1CCCCC1)NCC[C@@H]1CC[C@H](NC(=O)C2CCOCC2)[C@H](CO)O1	none
CC=Cc1ccc2n(c1=O)C[C@@H]1[C@@H](CO)[C@H](C(=O)NCC)N(Cc3ccccc3Cl)[C@H]21 (mixture of isomers)	none (no result: C diff growth, Pf Dd2 growth)
CC(C)NC(=O)N1[C@H](CO)[C@H](c2ccccc2)[C@@H]1CNCc1ccccc1	none (no result: T cruzi growth-1)
C[C@H](CO)N1C[C@H](C)[C@H](CN(C)S(=O)(=O)c2ccc(C#N)cc2)Oc2ncc(-c3cccc(C(F)(F)F)c3)cc2C1=O	none
CCNC(=O)[C@@H]1[C@@H](CO)[C@@H]2Cn3c(ccc(C4=CCCC4)c3=O)[C@@H]2N1C(=O)C1CC1	none (no result: Pf Dd2 growth)
C[C@@H]1CN([C@H](C)CO)C(=O)Cc2cc(NC(=O)Nc3ccccc3)ccc2O[C@H]1CN(C)Cc1ccncc1	T cruzi growth-1 98.3 | T cruzi growth-2 inactive | T cruzi growth-3 inactive | 3T3 cytotox inactive | 3T3 cytotox 2 inactive
C[C@H]1CN([C@@H](C)CO)C(=O)c2cccc(NC(=O)NC3CCCCC3)c2O[C@H]1CN(C)S(C)(=O)=O	none (no result: T cruzi growth-1)
CO[C@H]1CN(C)C(=O)c2cc(NC(=O)Nc3ccc(Cl)cc3)ccc2OC[C@@H](C)N(C(=O)Nc2c(C)noc2C)C[C@@H]1C	none
C[C@H](CO)N1C[C@H](C)[C@@H](CN(C)S(=O)(=O)c2cccc(C#N)c2)OCc2ccccc2-c2c(n(C)c3ccccc23)C1=O	none
O=C(Nc1ccc(-c2ccccc2)cc1)[C@@H]1[C@@H](CO)[C@@H]2Cn3c(cccc3=O)[C@@H]2N1CC1CCCCC1	Pf Dd2 growth -82, T cruzi growth-1 inconclusive | T cruzi growth-2 inconclusive | T cruzi growth-3 105 | 3T3 cytotox inactive | 3T3 cytotox 2 104
CC(C)NC(=O)Nc1ccc2c(c1)C(=O)N([C@@H](C)CO)C[C@H](C)[C@@H](CN(C)Cc1ccc3c(c1)OCO3)OCCCC[C@@H](C)O2	none
CC(C)CC#Cc1ccc2c(c1)O[C@@H](CN(C)Cc1ccccn1)[C@H](C)CN([C@@H](C)CO)S2(=O)=O	T cruzi growth-1 131 | T cruzi growth-2 109 | T cruzi growth-3 inactive | 3T3 cytotox inactive | 3T3 cytotox 2 103
O=C(C[C@@H]1C=C[C@@H](NC(=O)CC2CC2)[C@H](CO)O1)NCc1ccccc1	none (no result: T cruzi growth-1)
COCC#Cc1ccc2c(c1)O[C@H](CN(C)Cc1ccc3c(c1)OCO3)[C@@H](C)CN([C@@H](C)CO)S2(=O)=O	none (no result: T cruzi growth-1)
COc1ccc(COC[C@]23NC(=O)N[C@H](c4ccccc4O2)[C@H]3CO)cc1	none (no result: Pf Dd2 growth, T cruzi growth-1)
C[C@H](NC(=O)[C@H]1[C@H](CO)[C@H]2Cn3c(cccc3=O)[C@@H]1N2C(=O)C1CC1)c1ccccc1	T cruzi growth-1 101 | T cruzi growth-2 inactive | T cruzi growth-3 inactive | 3T3 cytotox inactive | 3T3 cytotox 2 inactive
C[C@@H]1CN([C@@H](C)CO)C(=O)Cc2cc(NC(=O)CCN3CCOCC3)ccc2O[C@@H]1CN(C)C(=O)Nc1ccc(F)cc1	none
CC(C)NC(=O)Nc1ccc2c(c1)C(=O)N([C@@H](C)CO)C[C@H](C)[C@H](CN(C)Cc1ccc(Cl)c(Cl)c1)OCCCC[C@@H](C)O2	none (no result: Pf Dd2 growth, T cruzi growth-1)
C[C@H](CO)N1C[C@H](C)[C@H](CN(C)C(=O)C2CC2)Oc2ncc(-c3ccccc3F)cc2C1=O	none (no result: C diff growth)
OC[C@@H]1[C@@H](c2ccc(-c3ccccc3F)cc2)[C@H]2CN(Cc3ccncc3)CCCCN12	T cruzi growth-1 104 | T cruzi growth-2 inactive | T cruzi growth-3 inactive | 3T3 cytotox inactive | 3T3 cytotox 2 81
C/C=C/c1ccc([C@@H]2[C@H](CN(C)S(=O)(=O)c3ccccc3)N[C@@H]2CO)cc1	T cruzi growth-1 108.1 | T cruzi growth-2 inactive | T cruzi growth-3 inactive | 3T3 cytotox inactive | 3T3 cytotox 2 36.9
C[C@@H]1CCCCO[C@@H](CN(C)C(=O)Nc2ccccc2)[C@H](C)CN([C@H](C)CO)C(=O)c2cc(NS(=O)(=O)c3ccc(Cl)cc3)ccc2O1	none
COc1cccc(C#Cc2ccc([C@@H]3[C@@H](C#N)N(C(=O)C4CC4)[C@@H]3CO)cc2)c1	none
N#C[C@H]1[C@@H](c2ccc(C#Cc3ccc(F)cc3)cc2)[C@H](CO)N1C(=O)Nc1ccc(F)cc1	none
C[C@H](CO)N1C[C@H](C)[C@H](CN(C)C(=O)Nc2cccc3ccccc23)OCCCC[C@H](C)Oc2ccc(NC(=O)Nc3cccc4ccccc34)cc2C1=O	none (no result: C diff growth)
Cc1ccccc1S(=O)(=O)N1CC[C@@H]2[C@@H](CO)Nc3ccc(-c4cccc(F)c4)cc3[C@@H]21	T cruzi growth-1 98 | T cruzi growth-2 104 | T cruzi growth-3 112 | 3T3 cytotox 59 | 3T3 cytotox 2 106
CCCN1[C@@H]2Cn3c(ccc(C4=CCCC4)c3=O)[C@H]1[C@@H](C(=O)NCCOC)[C@@H]2CO	none
C[C@H](C(=O)N(C)C[C@@H]1OCc2ccccc2-c2ccccc2C(=O)N([C@H](C)CO)C[C@H]1C)c1ccccc1	none
CNC[C@@H]1Oc2cc(C#Cc3ccccc3)ccc2S(=O)(=O)N([C@H](C)CO)C[C@H]1C	none (no result: T cruzi growth-1)
C[C@H](CO)N1C[C@H](C)[C@@H](CN(C)C(=O)C2CCCCC2)OCCCC[C@H](C)Oc2ccc(NC(=O)Nc3cccc4ccccc34)cc2C1=O	T cruzi growth-1 119 | T cruzi growth-2 inactive | T cruzi growth-3 inactive | 3T3 cytotox inactive | 3T3 cytotox 2 inconclusive
CO[C@H]1CC[C@@H]2CCN(C)C(=O)C[C@@H](c3ccccc3)CN(C)C(=O)c3cccc(C#N)c3OC[C@@H]1O2	none (no result: Pf Dd2 growth)
C/C=C/c1ccc2c(c1)O[C@@H](CN(C)C(=O)c1ccccc1)[C@H](C)CN([C@H](C)CO)S2(=O)=O	none (no result: T cruzi growth-1)
